# Experimental data: article PMC4336329 (PLoS ONE, 2015)
# The whole screen tested about 310,000 compounds, of which about 14,000 (4.5%) showed an effect of 50% or more. Effects have a minus sign here. The sample as a whole holds a higher share of strong results than the screen did.
# Target: human ether-à-go-go-related gene (hERG) potassium channel (human, UniProt Q12809)
# Test: primary screen, population patch clamp on CHO cells stably expressing hERG; higher = less effect of the substance
# 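Further: peak tail current of the secondary pulse compared with the same well before compound.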
# Sequence of human ether-à-go-go-related gene (hERG) potassium channel (Q12809 whole entry, looked up): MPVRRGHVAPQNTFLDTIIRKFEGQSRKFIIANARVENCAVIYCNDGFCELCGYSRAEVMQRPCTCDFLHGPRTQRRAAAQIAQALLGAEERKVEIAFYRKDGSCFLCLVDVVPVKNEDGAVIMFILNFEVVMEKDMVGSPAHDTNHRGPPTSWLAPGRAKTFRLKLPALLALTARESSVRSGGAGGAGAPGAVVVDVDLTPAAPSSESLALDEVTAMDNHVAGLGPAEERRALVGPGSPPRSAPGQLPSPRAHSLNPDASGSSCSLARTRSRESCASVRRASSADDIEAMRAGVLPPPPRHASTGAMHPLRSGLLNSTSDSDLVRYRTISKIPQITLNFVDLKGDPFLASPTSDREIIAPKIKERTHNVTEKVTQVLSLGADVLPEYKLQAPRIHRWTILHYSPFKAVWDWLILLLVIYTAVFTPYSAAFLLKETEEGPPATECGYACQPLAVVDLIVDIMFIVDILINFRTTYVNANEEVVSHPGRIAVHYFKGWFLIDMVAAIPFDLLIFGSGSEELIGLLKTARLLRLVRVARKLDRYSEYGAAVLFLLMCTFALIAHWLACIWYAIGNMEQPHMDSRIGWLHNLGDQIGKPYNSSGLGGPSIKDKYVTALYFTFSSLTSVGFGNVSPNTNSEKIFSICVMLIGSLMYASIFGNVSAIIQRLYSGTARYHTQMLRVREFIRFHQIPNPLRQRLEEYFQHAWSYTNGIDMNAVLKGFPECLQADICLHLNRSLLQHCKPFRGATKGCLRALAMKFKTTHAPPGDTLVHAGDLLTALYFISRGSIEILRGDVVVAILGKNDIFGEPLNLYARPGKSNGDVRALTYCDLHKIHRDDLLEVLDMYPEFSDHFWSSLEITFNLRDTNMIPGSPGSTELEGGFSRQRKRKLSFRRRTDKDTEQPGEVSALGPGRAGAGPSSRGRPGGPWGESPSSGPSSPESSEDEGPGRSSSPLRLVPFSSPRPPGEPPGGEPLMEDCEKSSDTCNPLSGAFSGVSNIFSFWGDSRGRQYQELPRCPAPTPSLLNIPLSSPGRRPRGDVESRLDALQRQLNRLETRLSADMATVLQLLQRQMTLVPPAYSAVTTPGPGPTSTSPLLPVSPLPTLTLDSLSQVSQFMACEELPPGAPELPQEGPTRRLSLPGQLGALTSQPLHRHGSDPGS
row,SMILES,"hERG current change (%, negative = inhibition) at 10uM"
1,O=C(c1cc(=O)c2ccccc2o1)N1CCN(c2ccccc2F)CC1,-15.3%
2,CC(C)C[C@@H](CO)N1CCN(Cc2cccnc2)CCC1=O,3.69%
3,CC(=O)c1nc2ccccc2n1S(=O)(=O)c1ccc(C)cc1,17.3%
4,c1nc(Nc2ccc(N3CCOCC3)cc2)c2ccsc2n1,-7.59%
5,O=C1CN(C(=O)c2cc3ccccc3oc2=O)C(c2ccc(F)cc2)c2cc(Br)ccc2N1 (centres unmarked),-68.6%
6,COc1ccc(C(=O)OCCNC(=O)c2c(Cl)nc3ccccn23)cc1.Cl,-6.58%
7,CCOC(=O)N1CCN(C(=O)C2CCCN(S(=O)(=O)c3ccc(OCC)cc3)C2)CC1 (centres unmarked),-46.2%
8,COc1ccc(OCc2cccc(C(=O)N3CCCC3)c2)cc1,-3.08%
9,COc1ccc(NC2c3ncccc3C(=O)N2Cc2cccs2)cc1 (centres unmarked),-18.4%
10,Cc1oc2cc(O)ccc2c(=O)c1Oc1ccccc1,-10.2%
11,COc1cc(/C=N/Nc2nc(Nc3ccccc3)nc(N3CCOCC3)n2)ccc1OC(=O)c1ccco1,13.6%
12,O=S(=O)(NC1CCCCC1Sc1ncccn1)c1ccc(Cl)cc1 (centres unmarked),-50.9%
13,O=C1CCCN1CC1CCCN(Cc2nc(COc3ccccc3)no2)C1 (centres unmarked),28.6%
14,CCOC(=O)N1CCN(C(=O)CNC(=O)c2nn(-c3ccc(OC)cc3OC)c(=O)c3ccccc23)CC1,-4.94%
15,N#Cc1ccc(S(=O)(=O)N2CCC(C(=O)N3CCN(Cc4ccc5c(c4)OCO5)CC3)CC2)cc1,-74.2%
16,CN1CCN(CC(=O)Nc2ccc(Oc3ccccc3)cc2)CC1,-47.5%
17,CCc1ccccc1NC(=O)C1CCCN1S(=O)(=O)c1ccc2c(c1)n(C)c(=O)c(=O)n2C (centres unmarked),-3.91%
18,COc1cccc(NC(=O)CN(C)C(=O)CC(NC(=O)c2ccccc2Cl)c2ccccc2)c1 (centres unmarked),-49.7%
19,CCCn1c(CN2CCN(c3cccc(Cl)c3)CC2)nc2c1c(=O)n(C)c(=O)n2C,-63.6%
20,COc1cccc2c1Oc1ncccc1N(C(=O)CCC(=O)NCc1cccc(C)c1)C2,-23.5%

row,SMILES,"hERG current change (%, negative = inhibition) at 10uM"
1,CC1CCCN(CCOc2ccc(Br)cc2)C1 (centres unmarked),-51.3%
2,O=C(c1ccco1)N1CCN(Cc2cccc(F)c2)CC1,-0.928%
3,Cc1noc(C)c1COc1cccc(C(=O)Nc2ccc3c(c2)OCO3)c1,9.81%
4,COc1ccc(NC(=O)/C(C#N)=C\c2ccc(OCc3ccc(C(=O)O)cc3)c(OC)c2)cc1,3.69%
5,O=S(=O)(Nc1ccc(F)cc1)N1CCCCCC1,-15.6%
6,O=C(c1cccc(S(=O)(=O)N2CCOCC2)c1)N(Cc1nnc(-c2ccccc2Cl)o1)C1CC1,-24.9%
7,O=CN1CCN(CC(O)Cn2c3ccccc3c3ccccc32)CC1 (centres unmarked),-23.6%
8,CCCCN(C(=O)c1cccc(S(=O)(=O)N2CCCCC2)c1)C1CCS(=O)(=O)C1 (centres unmarked),-52.1%
9,COC(=O)c1ccc2c(=O)n(CCCCCC(=O)NCc3ccc4c(c3)OCO4)c(=O)[nH]c2c1,-31.7%
10,N#C/C(=N\O)c1nc(-c2ccccc2)cs1,15.9%
11,N#Cc1c(N)c(C(=O)c2ccc(Cl)cc2)n2c1CCC2,5.5%
12,CC(C)[C@@H](C(=O)NC1CC1)N1C(=O)N2CCc3c([nH]c4ccccc34)[C@@]2(C)C1=O,-6.45%
13,COc1ccc(/C=C/CN2CCN(Cc3ccccc3)C(CCO)C2)cc1 (centres unmarked),-51.9%
14,O=C(CCN1C(=O)/C(=C/c2ccccc2F)SC1=S)NC1C=CS(=O)(=O)C1 (centres unmarked),15.3%
15,COc1cccc(CC2(CO)CCCN(C(=O)c3cc[n+]([O-])cc3)C2)c1 (centres unmarked),10.4%
16,CCc1nc(OCCN(CC)CC)c2oc3ccccc3c2n1.Cl,-58.9%
17,FC(F)(F)c1cccc(N2CCN(C3CC4CCC3C4)CC2)c1 (centres unmarked),-1.68%
18,C/C(=N/OC(=O)CC(C)C)c1cc(-c2ccc(Cl)cc2)no1,15%
19,Cl.Clc1ccccc1CSC1=NCCCN1,0.0434%
20,CN1CCN(C2CCCCC2NS(=O)(=O)c2ccc(Cl)cc2)CC1 (centres unmarked),-29.8%

row,SMILES,"hERG current change (%, negative = inhibition) at 10uM"
1,Nc1scn[n+]1Cc1cccc2cccnc12.[Br-],-11.1%
2,O=C(CSc1nc2ccccc2nc1N1CCOCC1)Nc1ccccc1F,-4.19%
3,Cc1ccc(S(=O)(=O)N/N=C/c2ccc(C(=O)O)cc2)cc1,15.2%
4,Cc1oc(-c2ccc(C(F)(F)F)cc2)nc1CN(Cc1ccccn1)C[C@@H]1CCC(=O)N1,-38.2%
5,O=C1CSc2ccc(C(=O)Nc3cccc(S(=O)(=O)Nc4ccc(Br)cc4)c3)cc2N1,15%
6,O=C(O)/C=C\C(=O)O.OCCN1CCN(CC/C=C2/c3ccccc3CSc3ccccc32)CC1,-12.2%
7,CCOC(=O)Cn1c(=O)oc2cc(S(=O)(=O)N3CCCc4ccccc43)ccc21,-26.9%
8,c1cnc(N2CCN(Cc3c[nH]c4ccccc34)CC2)nc1,-36%
9,CC(=O)c1ccc(S(=O)(=O)N(C)CC(=O)Nc2ccc(C)cc2)cc1,-0.949%
10,Cc1ccc(Nc2nc(N)nc(CN3CCCCCC3)n2)c(C)c1,-45.8%
11,Cc1ccc(OCC(=O)N2CCN(C(=O)c3cccs3)CC2)cc1,-34.8%
12,COc1ccc(C(=O)Nc2cccc(C(=O)NCc3ccccc3)c2)cc1,4.28%
13,O=C1CC(N2CCC(c3nc4ccccc4o3)CC2)C(=O)N1Cc1cccs1 (centres unmarked),-30.9%
14,N=c1c2c3c(sc2ncn1CCN1CCOCC1)CCCC3,-16.9%
15,COC(=O)CCCC1=CC2=C(c3ccccc3)C(=O)C(C)(OC(=O)C3CCCC3)C(=O)C2=CN1Cc1ccco1 (centres unmarked),-56.8%
16,CC(C)N(CCCNC(=O)c1ccc(CS(=O)(=O)c2c(Cl)cccc2Cl)o1)Cc1ccccc1,-67.7%
17,CC(=O)Nc1ccc(C(=O)CSc2ncn(-c3ccccc3)n2)cc1,5.72%
18,Cc1ccc(Cl)cc1N1CCN(Cc2nnnn2C2CCCCC2)CC1,7.78%
19,CCCCn1c(CN2CCN(CCO)CC2)nc2ccccc21,-66%
